D1 potentiator – human D1 dopamine receptor positive modulation; HEK293 TREx D1 cells, calcium flux, dopamine EC20 potentiation; 360,000 compounds, 0.036% hits; potentiation, % at 10 µM; AID 504651; in the data active means potentiation above about 30%; further: 0% is about no effect
Target sequence (P21728 whole entry, looked up): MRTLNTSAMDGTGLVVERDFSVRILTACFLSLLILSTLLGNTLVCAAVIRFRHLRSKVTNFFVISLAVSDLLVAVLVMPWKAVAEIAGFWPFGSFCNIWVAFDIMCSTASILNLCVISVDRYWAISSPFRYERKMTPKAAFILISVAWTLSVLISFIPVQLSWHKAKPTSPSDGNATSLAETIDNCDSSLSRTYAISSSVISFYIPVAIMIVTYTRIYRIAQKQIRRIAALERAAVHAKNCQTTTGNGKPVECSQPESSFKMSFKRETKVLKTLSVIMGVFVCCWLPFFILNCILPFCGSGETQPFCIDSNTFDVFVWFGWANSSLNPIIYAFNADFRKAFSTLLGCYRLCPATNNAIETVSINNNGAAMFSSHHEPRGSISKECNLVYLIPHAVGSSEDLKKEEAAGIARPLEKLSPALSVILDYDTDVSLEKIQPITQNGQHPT
TRHR enhancer-1 – allosteric enhancers of human TRH receptor; P34981; TRHR cells, fluo-8 calcium fluorescence, EC20 TRH enhancement; enhancement, % at 2 µM; 360,000 compounds, 0.66% hits; in the data active means enhancement above about 30%; further: 0% is about no effect
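TRHR-expressing cells loaded with fluo-8 calcium dye were read kinetically (ex 480/em 530) during compound addition, then stimulated with an EC20 of TRH (10 nM final). Enhancement of the Gq-mediated intracellular calcium response was scored.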
TRHR agonist-1 – activates the human TRH receptor; P34981; TRHR cells, calcium flux fluo-8, FDSS agonist mode; activation, % at 2 µM; 360,000 compounds, 0.18% hits; AID 493084; in the data active means activation above about 30%; further: 0% is about no effect
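Read-out: compound-evoked intracellular calcium rise in TRHR cells, fluo-8 dye, kinetic FDSS fluorescence at 1 s/cycle following a 10-cycle baseline. Cells cultured overnight before dye loading (30 min–1.5 h, RT).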
D1 antag – antagonists of human D1 dopamine receptor; P21728; HEK293 TREx D1 cells, calcium flux, dopamine EC80; active compounds read low; activity change, negative = inhibition, % at 10 µM; 360,000 compounds, 3.2% hits; in the data active means activity change below about -30%; further: on the % scale 0 is the no-effect control and ±100 the full control effect
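Antagonism measured as reduced calcium response to an EC80 dopamine addition following 180 s compound pre-read; cells were inducible HEK293 Trex D1 plated overnight at 30 C, read kinetically at 1 cycle/sec.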
D1 agonist – activates the human D1 dopamine receptor. activation, % at 2 µM. 360,000 compounds, 1% hits. AID 504660. HEK293 T-REx D1 cells, calcium flux, agonist mode. P21728; in the data active means activation above about 30%; further: 0% is about no effect
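Agonism was scored from calcium flux recorded over 180 s (1 read/s) after pintool compound addition, following a 10-cycle baseline. Cells were inducible force-coupled HEK293 TREx D1, plated overnight at 30 C and loaded with no-wash calcium dye.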
TRHR enhancer-2 – confirmation of human TRH receptor allosteric enhancers | AID 493076 | activity change, negative = inhibition, % at 46.1 µM | 970 tested, under 10 active | TRH receptor cell assay, enhancer confirmation qHTS | shares compounds with TRHR enhancer-1;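 further: compound effect scored on response to added TRH at EC20 of 10 nM; 0% is about no effect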
TRHR agonist-2 – confirmation of human TRH receptor agonists; shares compounds with TRHR enhancer-1; TRHR-expressing cells, agonist activation read-out; Potency, µM (highest dose often 46.1 µM), without a hit: at the top dose activation, most hits filed as activators; 970 compounds, 8% hits; AID 493078; further: potency means the concentration at half of the fitted maximal effect; 0% is about no effect; nearly all actives have a fitted effect of over 75% in size
* = called active by the depositor; u = inconclusive; x = no result given. In the library only some 4.7% were active in any assay of this set; here they are far more common. Unless noted, the call rests on the fitted dose curve; in most records, active means well fitted curve in the direction sought with a large enough effect; inconclusive means small, poorly fitted or top-dose-only effect, or another doubt; inactive means no such curve, though single readings can be large; an effect the other way counts as inactive or inconclusive.

SMILES | D1 potentiator | TRHR enhancer-1 | TRHR agonist-1 | D1 antag | D1 agonist | TRHR enhancer-2 | TRHR agonist-2
Cc1ccnc(NC(=O)CCC(=O)N(Cc2ccco2)C(C(=O)NC(C)C)c2ccc(F)cc2)c1 (stereo not given) | -0.3 | 43.4* | 0.0 | 0.3 | 3.0 | -10.4 | -0.3%
COc1ccc(CCNS(=O)(=O)c2ccc(-n3cnnn3)cc2)cc1OC | -5.0 | -8.5 | -0.3 | -10.6 | 2.5 | x | x
O=C(N/C(=C/c1ccc([N+](=O)[O-])cc1)C(=O)N1CCOCC1)c1ccco1 | -0.9 | 3.4 | -0.7 | -1.5 | 6.3 | x | x
CCCCCN1C=CC=C/C1=C\C=C(C#N)C#N | 3.9 | -1.7 | 30.6* | 1.6 | 71.2* | -4.3 | 20.6µM*
COC(=O)c1cc(S(=O)(=O)N2CCN(c3cccc(C)c3C)CC2)c[nH]1 | -20.1 | 48.2* | 0.2 | -2.6 | 8.2 | -7.4 | -0.6%
CCOC(=O)c1[nH]c2ccc(F)cc2c1NC(=O)CN1CCc2cc(OC)c(OC)cc2C1 | 0.3 | 43.2* | 0.0 | 3.6 | 1.1 | 3.1 | -0.5%
C/C=C/c1cc(CN2CCN(c3ccccc3)CC2)c(O)c(OC)c1 | 1.8 | 41.5* | 1.6 | -10.6 | 2.7 | -3.0 | -0.7%
O=C(Cc1ccc(Cl)cc1)Nc1cc(S(=O)(=O)N2CCOCC2)ccc1N1CCCC1 | -0.3 | -10.8 | -1.1 | -4.8 | -3.7 | x | x
O=[N+]([O-])/C=C\c1ccc(N2CCCC2)c(F)c1 | -12.2 | -10.8 | 72.8* | 18.4 | 126.7* | -12.7 | u
CC(=N/O)/C(C)=N\NC(=O)c1ccccn1 | -2.0 | 59.7* | -0.1 | -1.9 | 2.2 | 1.1 | -0.3%
O=C(Cn1cc(S(=O)(=O)N2CCN(c3ccccc3F)CC2)c2ccccc2c1=O)Nc1cccc(C(F)(F)F)c1 | -1.8 | -2.2 | 2.1 | -3.0 | 5.4 | x | x
CCOc1ccc(S(=O)(=O)NCc2ccc3c(c2)OCO3)cc1NC(C)=O | -4.2 | 0.2 | 0.0 | 11.7 | 3.4 | x | x
CC(=O)c1ccc(NC(=O)Cn2c(-n3nc(C)cc3C)nc(C)cc2=O)cc1 | -2.4 | -10.2 | -0.2 | x | -3.3 | x | x
CCCCNC(=O)c1ccccc1SCC(=O)NC1CCCCCCC1 | 1.0 | 0.8 | 0.1 | -2.4 | 0.4 | x | x
CN1CCN(C(=S)NC(=O)c2cccc([N+](=O)[O-])c2)CC1 | 0.7 | 49.9* | 0.3 | 2.4 | -1.4 | -2.9 | -0.7%
O=[N+]([O-])c1ccc(C(c2sc3nc(-c4ccco4)nn3c2O)N2CCN(c3cccc(Cl)c3)CC2)cc1 (stereo not given) | -0.2 | 16.8 | 0.0 | x | -2.2 | x | x
N/C(=N/OC(=O)c1ccccc1Cl)c1ncc([N+](=O)[O-])s1 | -2.2 | -0.6 | -0.1 | -11.8 | 2.1 | x | x
Cc1ccc(NS(=O)(=O)c2ccccc2)c(C)c1 | 3.6 | 2.8 | -2.3 | -6.3 | 1.8 | x | x
O=C(NCCc1ccc(Cl)cc1)C12CC3CC(CC(O)(C3)C1)C2 | 1.0 | 45.0* | 0.4 | 6.5 | -0.3 | 0.1 | 0.7%
S=C(Nc1ccc(Cl)cc1Cl)NC1CCN(Cc2ccccc2)CC1 | -8.8 | -0.6 | 2.9 | -16.1 | 14.7 | x | x
COc1ccc(O)c(C(=O)c2coc(=N)c(C(=O)Nc3ccc(SC(F)F)cc3)c2)c1 | -1.4 | -4.8 | 28.8 | -11.2 | 33.0* | -8.1 | u
CCN1CCN(c2ccc(S(=O)(=O)N3CCCCC3)cc2NC(=O)COc2cc(C)ccc2Cl)CC1 | 2.2 | 4.2 | 0.5 | 7.7 | 11.3 | x | x
Cc1ccc(C2=CC(=O)C[C@H](c3ccc4c(c3)OCO4)C2)cc1 | -0.8 | -1.5 | -0.3 | x | -0.2 | x | x
COc1ccc2nc(NC(=O)C3CC(=O)N(c4ccc5c(c4)OCCO5)C3)sc2c1 (stereo not given) | -4.0 | 49.5* | -0.2 | 1.1 | 3.2 | u | -0.6%
O=C(c1cn(CC(=O)N2CCCCC2)c2ccccc12)C1CC1 | -0.2 | 50.6* | 0.2 | 5.3 | 0.0 | -1.8 | -0.5%

Source: PubChem
